The values that follow come from PubChem BioAssay.

Assay [1] deals with Wnt5a (protein binding on small-molecule microarray). Put plainly: Wnt5a binders on small-molecule microarray, primary screen, biophysical, 635/667 nm fluorescence (AID 1142).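 Note: fluorescence read at 667 nm with signal to noise per printed feature.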 The note with it: 635 nm fluorescence, higher = more signal.
The nature of assay [2]: cell viability in Huh7 cells, primary screen, cytotoxicity control for HCV replication inhibitor project, CellTiter-Glo luminescence, basal, 48 h (AID 1143).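 Note: Huh7 hepatoma cells carrying a hepatitis C replication reporter with no stimulus; test concentration not given here.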 The note with it: Huh7 HCV replicon, higher = more signal, called active from +8 up or from −8 down. For orientation: In ATP-based viability assays light output follows the ATP content of the culture.
Assay [3] in a line: P. aeruginosa biofilm formation inhibitors, primary screen, PAO1 strain, BacTiter-Glo luminescence, LB-PBS (AID 1144). The following applies: 12 h, higher = more signal.
The nature of assay [4]: CREB reporter modulators without forskolin, primary screen, cell-based, PC12, CRE-LacZ reporter, unstimulated (AID 1145). The following applies: no forskolin, luminescence, 4.5 h, higher = more signal, called active from +8 up or from −8 down.
Assay [5] can be described thus: CREB reporter modulators under forskolin, primary screen, cell-based, PC12, CRE-LacZ reporter, forskolin-stimulated (AID 1146).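 Note: PC12 cells with 6xCRE LacZ reporter stimulated by forskolin 10 µM; beta-galactosidase reporter signal reflecting CREB driven transcription.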 The note with it: luminescence, 4.5 h, higher = more signal, called active from +8 up or from −8 down.
Assay [6] addresses Streptavidin (Streptomyces avidinii) (UniProt P22629). Put plainly: streptavidin binders on small-molecule microarray, primary screen, artefact control for SMM compound annotation, biophysical, 635/667 nm fluorescence (AID 1147).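 Note: signal reflects streptavidin binding to arrayed compounds as a control protein.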 The following applies: streptavidin binding, higher = more signal.
A short description of assay [7]: small-molecule binders of probe aInhba, primary screen, biochemical, small-molecule microarray, 635/667 nm fluorescence (AID 1148).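 Note: score merges 667nm spot fluorescence with signal-to-noise for antibody binding to printed compounds.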 The note with it: higher = more signal.
Assay [8] concerns the target Torsin-1A (Homo sapiens) (UniProt O14656). Put plainly: torsin A binders from cell lysate, primary screen, small-molecule microarray, wild-type, 635/667 nm (AID 1149). The following applies: COS7 hTOR1A-WT lysate, 635 nm fluorescence, higher = more signal.
Assay [9] has the same target. Briefly: small-molecule binders of mutant TOR1A in lysate, primary screen, cell lysate, small-molecule microarray, COS7 lysate, 635/667 nm fluorescence (AID 1150).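 Note: score pools 667 nm emission and signal to noise measuring lysate protein binding.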 The note with it: COS7 hTOR1A mutant lysate, 635 nm fluorescence, higher = more signal.
The subject of assay [10] is Sonic hedgehog protein (Shh). Briefly: small-molecule binders of Shh protein, primary screen, biochemical, small-molecule microarray, 635/667 nm fluorescence (AID 1151).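 Note: Shh protein binding to compounds spotted on small-molecule microarray slides; score combines spot fluorescence intensity with signal-to-noise across triplicate slides.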 The following applies: small-molecule microarray binding, 635 nm fluorescence; higher = more signal.
Assay [11] in a line: E. coli DRC41 culture turbidity changes, primary screen, E. coli filamentation inducer project, strain DRC41, OD650, 48 h (AID 1152).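 Note: E. coli MC1000 strain DRC41 lacking acrAB efflux pump and sulA.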 The following applies: E. coli DRC41 (acrAB sulA), higher = more signal, called active from +8 up or from −8 down.
Assay [12] is described as follows: small-molecule binders of probe aLefty1, primary screen, biochemical, small-molecule microarray, 635/667 nm fluorescence (AID 1153).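 Note: score merges spot fluorescence with signal-to-noise ratio from the scanned slide images.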 The note with it: higher = more signal.
Assay [13] in a line: PSAC antagonists in infected red cells, primary screen, cell-based, P. falciparum Indochina, OD700, 1 h (AID 1154). The following applies: P. falciparum Indochina infected RBC osmotic lysis, higher = more signal, called active from +8 up or from −8 down.
Assay [14] in a line: PSAC antagonists in infected red cells, primary screen, cell-based, P. falciparum Indochina, OD700, 2 h (AID 1155).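 Note: lysis reports solute entry through the parasite surface anion channel PSAC; channel blockers reduce lysis of infected cells.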 The following applies: P. falciparum Indochina infected erythrocytes, osmotic lysis OD700; higher = more signal, called active from +8 up or from −8 down.
Assay [15] is described as follows: osmotic lysis modulators in infected erythrocytes, primary screen, PSAC antagonist project, cell-based, P. falciparum Indochina, OD700, 3 h (AID 1156). The note with it: higher = more signal, called active from +8 up or from −8 down.
Assay [16] in a line: PSAC antagonists in infected red cells, primary screen, cell-based, P. falciparum Indochina, OD700, 18 h (AID 1157). The note with it: P. falciparum Indochina infected erythrocytes, osmotic lysis OD700, 18 h; higher = more signal, called active from +8 up or from −8 down.
Assay [17] can be described thus: modulators of S6 phosphorylation in cells, primary screen, cell-based, A549, cytoblot, luminescence, serum-stimulated (AID 1158).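 Note: serum-stimulated A549 lung adenocarcinoma cells; signal is phosphorylated S6 detected by cytoblot immunostaining with HRP secondary.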 The following applies: A549 phospho-S6 cytoblot, 5 h, higher = more signal.
Assay [18] concerns the target NADPH oxidase 2 (Homo sapiens) (UniProt P04839). Briefly: NOX2-dependent H2O2 signal modulators, primary screen, NOX inhibitor project, cell-based, HEK293-NOX2, PMA-stimulated, Amplex Red fluorescence (AID 1159). Note: test concentration not given here. The note with it: 45 min, higher = more signal, called active from +8 up or from −8 down.
Assay [19] deals with NADPH oxidase 4 (Homo sapiens) (UniProt Q9NPH5). Briefly: NOX4-dependent H2O2 signal modulators, primary screen, NOX inhibitor project, cell-based, HEK293-NOX4, tetracycline-induced, Amplex Red fluorescence (AID 1160). The following applies: 45 min, higher = more signal, called active from +8 up or from −8 down.
Sequence of NADPH oxidase 4 (Homo sapiens) (Q9NPH5 whole entry, looked up): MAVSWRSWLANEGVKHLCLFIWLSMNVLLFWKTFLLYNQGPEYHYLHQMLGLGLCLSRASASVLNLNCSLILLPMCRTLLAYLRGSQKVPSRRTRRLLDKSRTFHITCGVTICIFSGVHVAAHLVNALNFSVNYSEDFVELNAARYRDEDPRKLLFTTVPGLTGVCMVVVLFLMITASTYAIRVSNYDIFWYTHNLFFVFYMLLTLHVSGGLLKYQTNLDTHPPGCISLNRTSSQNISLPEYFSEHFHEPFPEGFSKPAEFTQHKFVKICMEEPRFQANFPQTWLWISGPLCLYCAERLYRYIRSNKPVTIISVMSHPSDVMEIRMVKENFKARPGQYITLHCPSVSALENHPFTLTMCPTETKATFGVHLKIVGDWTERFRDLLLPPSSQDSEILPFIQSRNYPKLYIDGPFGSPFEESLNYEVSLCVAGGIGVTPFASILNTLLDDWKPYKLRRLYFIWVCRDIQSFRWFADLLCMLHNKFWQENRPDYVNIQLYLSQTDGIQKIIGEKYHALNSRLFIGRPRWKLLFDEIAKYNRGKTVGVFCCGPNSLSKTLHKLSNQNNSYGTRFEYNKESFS
Assay [20] deals with NADPH oxidase 5 (Homo sapiens) (UniProt Q96PH1). Put plainly: NOX5-dependent H2O2 signal modulators, primary screen, NOX inhibitor project, cell-based, HEK293-NOX5, Amplex Red fluorescence (AID 1161). The note with it: HEK293-NOX5, ionomycin, 45 min, higher = more signal.
Sequence of NADPH oxidase 5 (Homo sapiens) (Q96PH1 whole entry, looked up): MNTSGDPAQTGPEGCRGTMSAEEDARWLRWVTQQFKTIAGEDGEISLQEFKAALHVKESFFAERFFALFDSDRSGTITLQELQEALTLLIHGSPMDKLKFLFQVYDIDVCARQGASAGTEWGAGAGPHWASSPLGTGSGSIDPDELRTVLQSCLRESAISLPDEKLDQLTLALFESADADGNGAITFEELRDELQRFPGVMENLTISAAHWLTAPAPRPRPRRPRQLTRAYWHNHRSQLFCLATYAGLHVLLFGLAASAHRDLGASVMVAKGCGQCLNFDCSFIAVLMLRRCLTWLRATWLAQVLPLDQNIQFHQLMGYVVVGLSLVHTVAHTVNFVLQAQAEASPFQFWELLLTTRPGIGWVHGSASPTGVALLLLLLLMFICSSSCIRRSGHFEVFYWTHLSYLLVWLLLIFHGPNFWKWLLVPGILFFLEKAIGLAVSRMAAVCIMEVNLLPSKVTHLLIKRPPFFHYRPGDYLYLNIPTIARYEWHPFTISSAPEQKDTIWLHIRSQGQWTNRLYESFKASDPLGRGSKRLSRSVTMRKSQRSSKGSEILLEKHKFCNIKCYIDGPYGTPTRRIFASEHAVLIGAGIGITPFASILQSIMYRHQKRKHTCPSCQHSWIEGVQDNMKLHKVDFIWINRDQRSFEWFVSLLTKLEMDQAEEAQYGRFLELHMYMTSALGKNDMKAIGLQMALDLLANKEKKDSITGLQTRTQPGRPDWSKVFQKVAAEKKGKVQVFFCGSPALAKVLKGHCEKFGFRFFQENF

The source made the active and inactive calls. Unless noted, the rule behind the calls is not given here.

Sequence of Streptavidin (Streptomyces avidinii) (P22629 whole entry, looked up): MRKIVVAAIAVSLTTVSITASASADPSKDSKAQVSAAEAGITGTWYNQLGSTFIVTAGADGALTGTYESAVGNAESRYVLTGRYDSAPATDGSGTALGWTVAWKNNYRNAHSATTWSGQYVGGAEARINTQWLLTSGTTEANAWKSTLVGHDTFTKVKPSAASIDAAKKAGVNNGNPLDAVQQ
Sequence of Torsin-1A (Homo sapiens) (O14656 whole entry, looked up): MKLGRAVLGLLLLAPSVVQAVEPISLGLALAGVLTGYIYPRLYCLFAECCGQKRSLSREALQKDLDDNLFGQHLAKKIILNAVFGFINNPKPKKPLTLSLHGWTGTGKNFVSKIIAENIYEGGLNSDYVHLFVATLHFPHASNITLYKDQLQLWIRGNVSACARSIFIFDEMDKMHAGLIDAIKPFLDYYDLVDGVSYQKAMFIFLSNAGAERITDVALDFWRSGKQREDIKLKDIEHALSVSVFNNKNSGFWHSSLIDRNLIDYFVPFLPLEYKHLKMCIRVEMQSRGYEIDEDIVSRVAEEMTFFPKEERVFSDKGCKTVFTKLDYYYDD
Sequence of NADPH oxidase 2 (Homo sapiens) (P04839 whole entry, looked up): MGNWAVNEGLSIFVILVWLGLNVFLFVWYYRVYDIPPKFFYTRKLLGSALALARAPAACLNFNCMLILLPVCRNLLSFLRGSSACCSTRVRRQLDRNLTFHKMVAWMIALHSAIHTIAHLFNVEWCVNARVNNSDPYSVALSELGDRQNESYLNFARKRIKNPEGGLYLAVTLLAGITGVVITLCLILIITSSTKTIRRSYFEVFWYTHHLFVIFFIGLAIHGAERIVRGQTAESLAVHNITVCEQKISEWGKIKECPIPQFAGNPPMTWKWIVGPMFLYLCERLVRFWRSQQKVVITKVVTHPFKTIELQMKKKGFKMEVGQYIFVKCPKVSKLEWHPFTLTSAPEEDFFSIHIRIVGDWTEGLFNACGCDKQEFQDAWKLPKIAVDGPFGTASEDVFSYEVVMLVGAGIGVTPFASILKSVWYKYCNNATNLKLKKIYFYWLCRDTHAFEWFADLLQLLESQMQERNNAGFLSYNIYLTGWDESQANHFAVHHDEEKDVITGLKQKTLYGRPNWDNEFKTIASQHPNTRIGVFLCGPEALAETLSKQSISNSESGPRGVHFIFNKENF

As for `CC1CC/C=C\[C@H]2OC34C=CCN(Cn5nnc6ccccc65)C(=O)[C@H]3N(CCCCCO)C(=O)[C@@H]4C2C(=O)O1` (stereo not given in full), the composite z-score in [1] is -0.613; in [6] it was -1.76; in [7], -0.176; in the assay with Torsin-1A (Homo sapiens) [8], -2.12; in the assay with Torsin-1A (Homo sapiens) [9] it was -1.12; in [10] it was -0.124. This compound registered a composite z-score in assay [12] of -0.624. Moreover, the z-score in [2] is -1.2 (inactive); in assay [3], -0.989 (inactive); in assay [4], 0.0524 (inactive); in [5], -0.567 (inactive); in assay [11] it was 0.996 (inactive); in assay [13] it was 0.586 (inactive). The z-score was 0.253 (inactive) in assay [14]; 0.193 (inactive) in [15]; 0.626 (inactive) in assay [16]; 0.0478 in assay [17]; 0.664 (inactive) in assay [18]; 0.341 (inactive) in assay [19]. The z-score in [20] was found to be 1.68.
For `CC(c1ccccc1)C(O)C1C=CC2C(=O)N(C)C(=O)C2N1NC(=O)OC(C)(C)C` (stereo not given), the composite z-score in [1] was 0.472; in assay [6] it was 2.15; in [7], 0.19; in the assay with Torsin-1A (Homo sapiens) [8], 0.516; with Torsin-1A (Homo sapiens) [9], 1.13; in [10] it was -0.656. In assay [12], this compound registered a composite z-score of 0.839. The z-score is 0.834 (inactive) in assay [2]; 0.059 (inactive) in [3]; 0.622 (inactive) in assay [4]; -0.434 (inactive) in assay [5]; -0.288 (inactive) in assay [11]; 0.667 (inactive) in assay [13]. For the same compound, the z-score is 0.871 (inactive) in assay [14]; -0.344 (inactive) in assay [15]; 0.508 (inactive) in assay [16]; -0.683 in assay [17]; -0.326 (inactive) in [18]; -0.289 (inactive) in assay [19]. Also, the z-score in assay [20] was -1.2.
Take `COCCOC(=O)N1C(=O)[C@@]2(c3cc(C#CCCO)ccc31)[C@H](c1ccc(O)cc1)N1[C@H](c3ccccc3)[C@H](c3ccccc3)OC(=O)[C@H]1[C@@H]2C(=O)N1CCN(c2ncccn2)CC1`: the composite z-score in [1] came out at 0.449; in assay [6], 0.842; in assay [7], 1.62; in the assay with Torsin-1A (Homo sapiens) [8], 0.852; in the assay with Torsin-1A (Homo sapiens) [9] it was 0.606; in assay [10] it was 1.53. The same compound came in with a composite z-score in assay [12] of 1.97. Besides, the z-score was -1.97 (inactive) in [2]; -0.185 (inactive) in [3]; -0.459 (inactive) in assay [4]; 0.648 (inactive) in assay [5]; 0.209 (inactive) in assay [11]; 1.65 (inactive) in [13]. The z-score was 0.0986 (inactive) in assay [14]; 0.599 (inactive) in [15]; 0.235 (inactive) in [16]; 0.078 in assay [17]; 1.11 (inactive) in [18]; 0.682 (inactive) in assay [19]. The same compound returned a z-score in assay [20] of 1.85.
For `COCCCNC(=O)[C@@]1(Cc2ccccc2)N=C(c2ccc(OCCCO)cc2)O[C@H]1c1ccccc1CN=[N+]=[N-]`, the composite z-score in assay [1] is 0.419; in assay [6], 0.716; in assay [7], 0.389; with Torsin-1A (Homo sapiens) [8], 0.544; with Torsin-1A (Homo sapiens) [9], 0.37; in [10], -0.0164. Besides, the composite z-score in assay [12] was determined as 0.272. For the same compound, the z-score in [2] was -3.17 (inactive); in assay [3], 1.55 (inactive); in assay [4] it was 0.447 (inactive); in [5] it was -0.929 (inactive); in [11], 0.576 (inactive); in assay [13], 14.3 (active). In addition, the z-score in assay [14] is 1.83 (inactive); in assay [15], 1.75 (inactive); in assay [16], 0.94 (inactive); in assay [17], -0.443; in assay [18], -4.56 (inactive); in assay [19], -0.271 (inactive). The compound also gave a z-score in [20] of -0.67.
As for `O=C1NC(=O)C2C1C=CC(C(O)C=Cc1ccc([N+](=O)[O-])cc1)N2Nc1ccc(Cl)cc1Cl` (stereo not given), the composite z-score was 0.28 in assay [1]; 1.14 in assay [6]; 0.317 in assay [7]; 0.339 with Torsin-1A (Homo sapiens) [8]; 0.417 with Torsin-1A (Homo sapiens) [9]; -0.08 in [10]. Also, the composite z-score in [12] came to 0.501. For the same compound, the z-score in assay [2] was 0.099 (inactive); in assay [3] it was -0.402 (inactive); in assay [4], 0.253 (inactive); in assay [5], 0.342 (inactive); in assay [11] it was -2.11 (inactive); in assay [13] it was 10.1 (active). In addition, the z-score was 2.46 (inactive) in assay [14]; 2.09 (inactive) in assay [15]; 1.66 (inactive) in [16]; -1 in assay [17]; -0.82 (inactive) in assay [18]; -6 (inactive) in assay [19]. Moreover, the z-score in assay [20] was -1.45.
